Assay results from PubChem BioAssay (NCI).
Compounds without any hit were thinned out: in the full panel of roughly 83,000, 20% have a hit.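 Percent growth is the endpoint: 0 to 100 indicates growth inhibition (40 means 60% inhibition), 0 means no net growth, and negative values indicate cell death.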 Active and inactive are the calls of the source. How the source made its calls: active means growth percent below 10; inactive means the rest.

Experiments:
Experiment in all cases: NCI-60 one-dose screen, 48 h (100 = growth as untreated, 0 = no growth, -100 = all killed)
Settings in all cases: 10 µM unless noted
T-47D breast = system: T-47D breast
BT-549 breast = system: BT-549 breast
MDA-MB-435 melanoma = system: MDA-MB-435 melanoma
SW-620 colon = system: SW-620 colon
MCF7 breast = system: MCF7 breast
HCT-116 colon = system: HCT-116 colon
HCC-2998 colon = system: HCC-2998 colon
KM12 colon = system: KM12 colon

Measured: growth

COc1ccccc1NCc1cccn1Cc1ccc(F)cc1
inactive: T-47D breast 97% | BT-549 breast 93.3% | MDA-MB-435 melanoma 99.6% | SW-620 colon 98.2% | MCF7 breast 93.1% | HCT-116 colon 93.8% | HCC-2998 colon 105% | KM12 colon 95.9%

CS(=O)(=O)c1ncc(-c2ccccc2)cn1
inactive: T-47D breast 94.4% | BT-549 breast 93.4% | MDA-MB-435 melanoma 95.2% | SW-620 colon 113% | MCF7 breast 91.9% | HCT-116 colon 96.9% | HCC-2998 colon 104% | KM12 colon 100%

O=C1CCC(N2C(=O)c3ccc(NS(=O)(=O)c4ccccc4OC(F)(F)F)cc3C2=O)C(=O)N1 (stereo not drawn)
inactive: T-47D breast 16.2% | BT-549 breast 14.8% | MDA-MB-435 melanoma 64.4% | SW-620 colon 20.2% | MCF7 breast 44.5% | HCT-116 colon 96.8% | HCC-2998 colon 11% | KM12 colon 40.6%

O=C(NNc1nc2cc(F)ccc2n2c(CN3CCCC3)ccc12)c1cnccn1
inactive: T-47D breast 15.4% | BT-549 breast 24.1% | MDA-MB-435 melanoma 34.4% | SW-620 colon 22.3% | HCT-116 colon 11.1% | HCC-2998 colon 35.7% | KM12 colon 20.3%
active: MCF7 breast 4.57%

COC(=O)/C=C/c1c(C2(C)NC(=O)c3ccccc3N2)c(=O)oc2ccc(Cl)cc12 (stereo not drawn)
inactive: T-47D breast 91.6% | BT-549 breast 87.4% | MDA-MB-435 melanoma 102% | SW-620 colon 96.3% | MCF7 breast 86.9% | HCT-116 colon 88.6% | HCC-2998 colon 102% | KM12 colon 93.4%

Cc1ccc(-c2nn(-c3ccccc3)cc2/C=C/C(=O)c2ccc(NC(=O)CCCCCCC(=O)NO)cc2)cc1
inactive: T-47D breast 58.5% | BT-549 breast 108% | MDA-MB-435 melanoma 67.9% | SW-620 colon 75.1% | MCF7 breast 71.4% | HCT-116 colon 33.6% | HCC-2998 colon 83.1% | KM12 colon 78.2%

CC(C)(C)n1nnnc1C(Nc1cccc2c1OCO2)c1cc2cccc3ccc4cccc1c4c32 (stereo not drawn)
inactive: T-47D breast 65.9% | BT-549 breast 130% | MDA-MB-435 melanoma 84.2% | SW-620 colon 88.8% | MCF7 breast 64.9% | HCT-116 colon 63% | HCC-2998 colon 98.7% | KM12 colon 95.4%

Cc1ccc(NC(=O)c2ccc(CN3CCN(C)CC3)cc2)cc1Oc1ccc(-c2[nH]nc3ncnc(N)c23)cc1
inactive: T-47D breast 81.4% | BT-549 breast 93% | MDA-MB-435 melanoma 86.4% | SW-620 colon 80.2% | MCF7 breast 35.7% | HCT-116 colon 81.9% | HCC-2998 colon 124% | KM12 colon 56.3%

Cn1ccnc1C(=O)/C=C/c1ccc(NC(=O)c2ccc(F)cc2)cc1
inactive: T-47D breast 22.5% | BT-549 breast 69.4% | MDA-MB-435 melanoma 43.1% | SW-620 colon 14.8% | MCF7 breast 18% | HCC-2998 colon 39.5% | KM12 colon 24.8%
active: HCT-116 colon 8.87%

NC(N)=Nc1ccc(Nc2cccc(Oc3ccc(Cl)c(C(F)(F)F)c3)c2)cn1
inactive: T-47D breast 23.7% | BT-549 breast 76.2% | MDA-MB-435 melanoma 18.3%
active: SW-620 colon -60.5% | MCF7 breast -11.2% | HCT-116 colon -72.9% | HCC-2998 colon -33.1% | KM12 colon -58.7%

Cc1ccc(C2=Nn3c(nnc3-c3ccccc3)SC2)cc1
inactive: T-47D breast 29.2% | BT-549 breast 22.5% | SW-620 colon 13.3% | MCF7 breast 16.4% | HCT-116 colon 17.7% | HCC-2998 colon 39.9% | KM12 colon 36.4%
active: MDA-MB-435 melanoma -22.2%

N#Cc1c(Nc2ccccc2)nn2c(-c3ccc([N+](=O)[O-])cc3)ccnc12
inactive: T-47D breast 110% | BT-549 breast 99.5% | MDA-MB-435 melanoma 97.4% | SW-620 colon 103% | MCF7 breast 93.2% | HCT-116 colon 99.3% | HCC-2998 colon 106% | KM12 colon 102%

CC(=O)c1ccc(Nc2nc(SCC(C)C)nc(-c3ccc(F)cc3)c2C#N)cc1
inactive: T-47D breast 106% | BT-549 breast 110% | MDA-MB-435 melanoma 111% | SW-620 colon 110% | MCF7 breast 114% | HCT-116 colon 108% | HCC-2998 colon 119% | KM12 colon 104%

Cc1ccc(CSc2nc(-c3ccc(Cl)cc3)c(C#N)c(N3CCOCC3)n2)cc1
inactive: T-47D breast 79% | BT-549 breast 115% | MDA-MB-435 melanoma 94.8% | SW-620 colon 96% | MCF7 breast 88.6% | HCT-116 colon 90% | HCC-2998 colon 104% | KM12 colon 96.5%

O=[N+]([O-])c1cc(/C=N/Nc2nc(N/N=C/c3ccc(Cl)c([N+](=O)[O-])c3)nc(N3CCCCC3)n2)ccc1Cl
active: MCF7 breast 0.909% | KM12 colon 5.45%
inactive: T-47D breast 48.2% | BT-549 breast 97.9% | MDA-MB-435 melanoma 92.3% | SW-620 colon 63.7% | HCT-116 colon 22% | HCC-2998 colon 67.4%

C=CCn1c(-c2nc3ccc(C(=C(C#N)C#N)c4ccccc4)cc3[nH]2)cc2cc(Br)ccc21
inactive: T-47D breast 43% | BT-549 breast 71.3% | MDA-MB-435 melanoma 75.2% | SW-620 colon 61.2% | HCT-116 colon 27.4% | HCC-2998 colon 61.2% | KM12 colon 34.1%
active: MCF7 breast 0.939%

COc1ccc(-c2cc(-c3ccc(Cl)cc3)c(C#N)c(=O)n2Cc2ccc(C(=O)O)cc2)cc1
inactive: T-47D breast 48.7% | BT-549 breast 62.8% | MDA-MB-435 melanoma 21.1% | SW-620 colon 94.8% | MCF7 breast 33.3% | HCT-116 colon 77.7% | HCC-2998 colon 95.6% | KM12 colon 43.2%

CCOC(=O)C1=NNC(c2ccc(Cl)cc2)C1C(=O)N1C(=S)NC(=O)C1CC(C)C (stereo not drawn)
inactive: T-47D breast 89.1% | BT-549 breast 106% | MDA-MB-435 melanoma 104% | SW-620 colon 95.3% | MCF7 breast 91.5% | HCT-116 colon 97.8% | HCC-2998 colon 121% | KM12 colon 101%

CC(=O)C1=C(C)NC(NN)=NC1c1cccc(Cl)c1 (stereo not drawn)
inactive: T-47D breast 101% | BT-549 breast 119% | MDA-MB-435 melanoma 103% | SW-620 colon 108% | MCF7 breast 92.3% | HCT-116 colon 105% | HCC-2998 colon 127% | KM12 colon 102%

N#C/C(=C\c1ccc(-c2ccc(Cl)cc2Cl)o1)c1ccc(F)cc1
inactive: T-47D breast 78.8% | BT-549 breast 112% | MDA-MB-435 melanoma 93.7% | SW-620 colon 93.5% | MCF7 breast 66.9% | HCT-116 colon 88.1% | HCC-2998 colon 105% | KM12 colon 94.2%

O=C(NNc1nc2cc(F)ccc2n2c(CO)ccc12)c1cnccn1
inactive: T-47D breast 11.7% | BT-549 breast 22.6% | MDA-MB-435 melanoma 27.3% | SW-620 colon 21.3% | HCT-116 colon 17.7% | HCC-2998 colon 44.5% | KM12 colon 22.2%
active: MCF7 breast 8.73%

CC(=O)c1cc(C(=O)c2ccc(Br)cc2)n2cc(C)cc(C)c12
inactive: T-47D breast 78.8% | BT-549 breast 79% | MDA-MB-435 melanoma 97.7% | SW-620 colon 103% | MCF7 breast 85.3% | HCT-116 colon 85.7% | HCC-2998 colon 82.6% | KM12 colon 97.5%

c1n[nH]cc1-c1nc2ccc3[nH]ncc3c2c2c1CCCC2
inactive: T-47D breast 15.7% | HCC-2998 colon 33.5%
active: BT-549 breast -18.9% | MDA-MB-435 melanoma 1.93% | SW-620 colon 6.24% | MCF7 breast 3.93% | HCT-116 colon -3.08% | KM12 colon 5.28%

COc1ccc(C(=O)CSc2nc3c(c(Nc4ccc(S(N)(=O)=O)cc4)n2)CCCC3)cc1
inactive: T-47D breast 71.3% | BT-549 breast 127% | MDA-MB-435 melanoma 103% | SW-620 colon 86.4% | MCF7 breast 97.8% | HCT-116 colon 93% | HCC-2998 colon 97.6% | KM12 colon 73.7%

O=S(=O)(Nc1ccc(I)cc1Cl)c1ccc(-c2cnc(C3CC3)o2)cc1
active: MDA-MB-435 melanoma -4.66%
inactive: T-47D breast 31.7% | BT-549 breast 34.9% | SW-620 colon 17.9% | MCF7 breast 23.1% | HCT-116 colon 22.1% | HCC-2998 colon 78.6% | KM12 colon 26%

COc1cc(-c2nc(-c3ccccc3)[nH]c2-c2ccnc(NCCCNS(=O)(=O)c3cccc(F)c3)n2)ccc1Cl
inactive: T-47D breast 24.1% | BT-549 breast 71% | MDA-MB-435 melanoma 22.5% | SW-620 colon 71.3% | MCF7 breast 35.3% | HCT-116 colon 18.8% | HCC-2998 colon 55.5% | KM12 colon 39.8%

CCCCCc1ccc(S(=O)(=O)Nc2cc(-c3csc(NC(=O)CN4CCN(C)CC4)n3)ccc2N2CCN(C)CC2)cc1
active: T-47D breast -49.9% | MDA-MB-435 melanoma -78.6% | SW-620 colon -55.1% | MCF7 breast -85.9% | HCT-116 colon -70.9% | HCC-2998 colon -25.2%
inactive: BT-549 breast 77.5% | KM12 colon 38.9%

O=C(CSc1nc2ccccc2c(=O)n1-c1ccccc1)Nc1ccc(-c2nc3ccc([N+](=O)[O-])cc3[nH]2)cc1
inactive: T-47D breast 89.1% | BT-549 breast 80% | MDA-MB-435 melanoma 80.1% | SW-620 colon 43.7% | MCF7 breast 40.6% | HCT-116 colon 67.4% | HCC-2998 colon 100% | KM12 colon 91.7%

Cc1ccc(-c2nnc(SCc3ccc(O)c4ncccc34)o2)cc1
inactive: T-47D breast 13.4% | BT-549 breast 30% | MDA-MB-435 melanoma 17.7% | SW-620 colon 14.1% | MCF7 breast 10.6% | HCT-116 colon 18.5% | HCC-2998 colon 34.4% | KM12 colon 11.4%

O=C(O)c1ccc(-n2cc(CNc3cccc(Cl)c3)c(-c3ccc(F)cc3)n2)cc1
inactive: T-47D breast 92.1% | BT-549 breast 108% | MDA-MB-435 melanoma 102% | SW-620 colon 110% | MCF7 breast 70% | HCT-116 colon 89.2% | HCC-2998 colon 105% | KM12 colon 94.2%

COc1cc(Cn2cc3c(c2)-c2onc(CN4CCOCC4)c2CC3)cc(OC)c1OC
inactive: T-47D breast 79.3% | BT-549 breast 96.7% | MDA-MB-435 melanoma 101% | SW-620 colon 112% | MCF7 breast 89% | HCT-116 colon 104% | HCC-2998 colon 105% | KM12 colon 101%
